Among the test systems are HCT-15 colon; HT29 colon; SNB-75 CNS; SNB-19 CNS; U251 CNS; PC-3 prostate; SK-MEL-5 melanoma; UACC-62 melanoma; LOX IMVI melanoma; SK-MEL-28 melanoma; SK-MEL-2 melanoma; EKVX NSCLC; SN12C renal; UO-31 renal; TK-10 renal; ACHN renal; CAKI-1 renal; A498 renal; CCRF-CEM leukemia; MOLT-4 leukemia.
Experiment in all cases: NCI-60 one-dose screen, 48 h (100 = growth as untreated, 0 = no growth, -100 = all killed)
Holding throughout (settings): 10 µM unless noted

Structures are written as SMILES. This is part of a sample that, as a whole, favours compounds with a hit. Of some 83,000 tested, about 20% had one in any assay.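 48-hour exposure, single concentration, 96-well plates; percent growth endpoint where 0 means no net growth. Active: below 10.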 Unmarked numbers belong to inactive results. Calls of active or inactive are those of the source.

For eight compounds, growth results are on record in PubChem BioAssay (NCI).

With `CC(C)(C)[Si](C)(C)OC1[C@@H](CNC(=O)NC(=O)NC(N)=O)O[C@@H](n2cnc3c(NC(=O)Nc4ccccc4)ncnc32)[C@H]1O[Si](C)(C)C(C)(C)C` (stereo not given in full), the growth in the assay with HCT-15 colon is 94.8%; in the assay with HT29 colon, 10.5%; in the assay on SNB-75 CNS, 84.1%; in the assay on SNB-19 CNS, 98.3%; in the assay on U251 CNS, 69.1%; with PC-3 prostate it was 41.5%. In addition, the growth with SK-MEL-5 melanoma is 91.8%; in the assay with UACC-62 melanoma it was 87.8%; in the assay with LOX IMVI melanoma, 56%; with SK-MEL-28 melanoma, 63.5%; in the assay with SK-MEL-2 melanoma, 94.8%; in the assay with EKVX NSCLC, 90.5%. Besides, the growth in the assay with SN12C renal is 74.6%; in the assay on UO-31 renal, 95.2%; in the assay on TK-10 renal it was 88.9%; in the assay on ACHN renal, 77.3%; with CAKI-1 renal, 101%; in the assay with A498 renal, 101%. The growth with CCRF-CEM leukemia is 71.4%; in the assay with MOLT-4 leukemia it was 54.3%.
Regarding `CCOC(=O)NC(C)C`, the growth in the assay with HCT-15 colon is 109%; with HT29 colon it was 107%; in the assay on SNB-75 CNS, 96.8%; in the assay on SNB-19 CNS, 99.3%; with U251 CNS, 106%; with PC-3 prostate, 82%. Further, the growth in the assay with SK-MEL-5 melanoma is 103%; in the assay with UACC-62 melanoma, 105%; in the assay with LOX IMVI melanoma, 102%; in the assay on SK-MEL-28 melanoma, 119%; with SK-MEL-2 melanoma it was 114%; in the assay on EKVX NSCLC, 105%. Moreover, the growth is 100% in the assay with SN12C renal; 81.5% in the assay on UO-31 renal; 115% with TK-10 renal; 100% in the assay on ACHN renal; 98.2% in the assay on CAKI-1 renal; 117% in the assay with A498 renal. Also, the values for the growth with CCRF-CEM leukemia and with MOLT-4 leukemia were 110% and 82.9%, respectively.
Take `Cc1ccc2c(c1)=C/C(=C\c1cc(-c3ccccc3)oc1O)C(=O)N=2`: the growth in the assay on HCT-15 colon was 97.6%; in the assay with HT29 colon it was 108%; with SNB-75 CNS, 93.5%; in the assay with SNB-19 CNS it was 107%; in the assay on U251 CNS, 109%; in the assay with PC-3 prostate, 96.3%. Besides, the growth was 105% in the assay with SK-MEL-5 melanoma; 101% in the assay with UACC-62 melanoma; 94.4% in the assay on LOX IMVI melanoma; 104% in the assay on SK-MEL-28 melanoma; 114% in the assay with SK-MEL-2 melanoma; 92.6% in the assay on EKVX NSCLC. For the same compound, the growth in the assay on SN12C renal is 106%; in the assay with UO-31 renal it was 100%; with TK-10 renal it was 97.6%; in the assay with ACHN renal it was 105%; in the assay on CAKI-1 renal, 91.1%; in the assay with A498 renal, 96.6%. Further, the growth with CCRF-CEM leukemia is 100%.
For `O=c1c2ccccc2n2cnc3ccc(Cl)c1c32`, the growth in the assay on HCT-15 colon is 66.4%; in the assay on HT29 colon, 73.4%; with SNB-75 CNS, 100%; in the assay with SNB-19 CNS, 83.8%; in the assay on U251 CNS, 78.4%; with PC-3 prostate, 85.2%. Besides, the growth with SK-MEL-5 melanoma is 77%; with UACC-62 melanoma, 64.6%; in the assay on LOX IMVI melanoma, 62.8%; with SK-MEL-28 melanoma, 92.2%; with SK-MEL-2 melanoma it was 96.5%; in the assay on EKVX NSCLC, 62.7%. Further, the growth with SN12C renal was 76.1%; with UO-31 renal, 44.8%; in the assay on TK-10 renal, 49.2%; with ACHN renal, 50.5%; with CAKI-1 renal it was 43.1%; in the assay with A498 renal, 54.1%. Besides, the growth in the assay on CCRF-CEM leukemia was 95.7%.
Take `CCCCCC(/C=N\NC(=S)N/N=C/C(=C/c1ccccc1)CCCCC)=C\c1ccccc1`: the growth is 45.4% in the assay on HCT-15 colon; 105% with HT29 colon; 102% in the assay on SNB-75 CNS; 56.8% with SNB-19 CNS; 55.3% in the assay with U251 CNS; 46.1% in the assay with PC-3 prostate. Also, the growth in the assay on SK-MEL-5 melanoma is 68.2%; with UACC-62 melanoma it was 56.8%; in the assay on LOX IMVI melanoma, 60.8%; in the assay on SK-MEL-28 melanoma it was 93.7%; in the assay on SK-MEL-2 melanoma, 80.9%; in the assay on EKVX NSCLC it was 76.6%. Moreover, the growth with SN12C renal was 68.1%; in the assay with UO-31 renal, 45.4%; in the assay on TK-10 renal it was 87.3%; with ACHN renal it was 69.3%; in the assay with CAKI-1 renal, 42.1%; with A498 renal it was 70.1%. For the same compound, the growth in the assay with CCRF-CEM leukemia is 31.1%; in the assay on MOLT-4 leukemia, 42%.
As to `O=C(C[C@]1(O)C(=O)Nc2ccccc21)c1cccc(C(F)(F)F)c1`, the growth in the assay on HCT-15 colon is 96.5%; in the assay with HT29 colon, 96.1%; with SNB-75 CNS, 76.8%; in the assay with SNB-19 CNS it was 95.9%; in the assay on U251 CNS it was 92.4%; in the assay on PC-3 prostate it was 81.4%. Besides, the growth with SK-MEL-5 melanoma is 91.7%; in the assay on UACC-62 melanoma, 78.3%; in the assay on LOX IMVI melanoma, 93.2%; in the assay on SK-MEL-28 melanoma, 91.6%; in the assay on SK-MEL-2 melanoma, 91.2%; in the assay on EKVX NSCLC, 99.5%. Further, the growth with SN12C renal was 80%; in the assay on UO-31 renal it was 58.1%; in the assay with TK-10 renal, 138%; with ACHN renal it was 88.2%; with CAKI-1 renal, 81.7%; with A498 renal it was 99.8%. Also, in the assay on CCRF-CEM leukemia, the growth is 97%.
Turning to `OCCn1cc(-c2nc(-c3c[nH]c4ncccc34)cs2)c2cc(F)ccc21`, the growth in the assay on HCT-15 colon is 41.6%; with HT29 colon, 46.8%; in the assay with SNB-75 CNS, 72.5%; in the assay on SNB-19 CNS, 79.5%; with U251 CNS it was 62.9%; with PC-3 prostate it was 48.7%. Moreover, the growth is 63% with SK-MEL-5 melanoma; 63.3% in the assay with UACC-62 melanoma; 65.5% in the assay on LOX IMVI melanoma; 89.8% in the assay on SK-MEL-28 melanoma; 66.2% with SK-MEL-2 melanoma; 37.2% in the assay with EKVX NSCLC. Moreover, the growth is 80.3% with SN12C renal; 39.4% in the assay on UO-31 renal; 62.1% in the assay on TK-10 renal; 65.8% with ACHN renal; 70.7% with CAKI-1 renal; 23% in the assay on A498 renal. In addition, in the assay on CCRF-CEM leukemia, the growth is 56%.
On to `Cc1ccc(-c2nc(N3CCCNCC3)c3oc(-c4ccccc4)nc3n2)cc1`, for which the growth is -85.1% (active) in the assay on HCT-15 colon; -82.8% (active) in the assay on HT29 colon; -67.3% (active) in the assay on SNB-75 CNS; 8.75% (active) in the assay on SNB-19 CNS; -85.9% (active) in the assay with U251 CNS; -88.7% (active) with PC-3 prostate. Also, the growth in the assay on SK-MEL-5 melanoma was -93.4% (active); in the assay with UACC-62 melanoma, -91.8% (active); in the assay with LOX IMVI melanoma, -91.6% (active); with SK-MEL-28 melanoma it was -93.4% (active); with SK-MEL-2 melanoma, -67.2% (active); in the assay with EKVX NSCLC, 38.2%. In addition, the growth in the assay on SN12C renal is -85.1% (active); in the assay on UO-31 renal, -99% (active); in the assay on TK-10 renal, -95.9% (active); in the assay on ACHN renal, -98.8% (active); with CAKI-1 renal it was -71% (active); in the assay with A498 renal, 93.4%. Besides, the growth with CCRF-CEM leukemia is -71% (active).
